Screening data deposited in PubChem BioAssay by National Center for Advancing Translational Sciences (NCATS).
ELG1 genotox: qHTS screen for small molecules that induce genotoxicity in human embryonic kidney (HEK293T) cells expressing luciferase-tagged ELG1 | HEK293T ELG1-luciferase reporter, luminescence, 16 h | Potency, µM (highest dose often 46 µM), actives largely listed as activators | 330,000 tested, 1.3% active; further: nearly all actives have a fitted effect of over 60% in size
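Luminescence read-out: rising ELG1-luciferase signal, reflecting elevated ELG1 protein under genetic stress, flags genotoxic compounds. Cells were treated for 16 hr at 37 °C before ONE-Glo detection.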
Luc counter: Counterscreen for Luciferase (Kinase-Glo TM) Inhibition; Luciferin 4-monooxygenase (Photuris pensylvanica), Q27757; Kinase-Glo luciferase, ATP luminescence, 8 min; 200,000 tested, 0.28% active; Potency, µM (doses to about 38.3 µM), usual class: inhibitors; further: nearly all actives have a fitted effect of over 60% in size
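Kinase-Glo luciferase light output from ATP and luciferin was measured with 10 uM ATP, within the enzyme's linear range. Buffer: 50 mM imidazole pH 7.2, 50 mM KCl, 7 mM MgCl2, 0.01% Tween 20, 0.05% BSA; luminescence read after 8 min at ambient temperature.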
Rab9 prom act: qHTS Assay for Rab9 Promoter Activators. Huh7 Rab9 promoter-luciferase reporter, luminescence, 24 h. 320,000 tested, 2.8% active. Potency, µM (top dose mostly 9.22 µM), hits mostly activators; further: nearly all actives have a fitted effect of over 60% in size
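Luminescence from Amplite-detected luciferase (10 minutes, ambient) reports Rab9 promoter activation. Before that, stable Rab9-luciferase Huh7 cells (1500/well, reduced-serum OP-MEM I plus 10% FBS) were exposed to compound for 24 hours at 37C.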
SMN2 splice enh: qHTS Assay for Enhancers of SMN2 Splice Variant Expression; Potency, µM (highest dose often 46.1 µM), hits mostly activators; 210,000 tested, 2.8% active; HEK293 SMN2-luciferase splicing reporter, luminescence, 30-36 h; AID 1458, 2008; further: nearly all actives have a fitted effect of over 55% in size
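qHTS luciferase splicing reporter: luminescence rises when SMN2 exon 7 is included in transfected HEK293 cells. Compound exposure lasted 30-36 h at 37C, with 4.5 mM final sodium butyrate as control, followed by a ONE-Glo read.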
NPC1 prom act: qHTS Assay for NPC1 Promoter Activators; Potency, µM (highest dose often 9.22 µM), actives largely listed as activators; 320,000 tested, 2.4% active; Huh7 NPC1 promoter luciferase reporter, 24 h; AID 485313, 2010; further: nearly all actives have a fitted effect of over 60% in size
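Quantitative HTS used a cell-based reporter: Huh7 cells stably bearing the NPC1 promoter upstream of luciferase were treated with compounds for 24 h, and promoter activation was read as luminescence.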
FLuc modulator: qHTS profiling assay for firefly luciferase inhibitor/activator using purifed enzyme and Km concentrations of substrates (counterscreen for miR-21 project); Potency, µM (series often up to 57.5 µM), most hits filed as inhibitors; AID 588342, 2011; purified FLuc, Km substrates, luminescence inhibition; 360,000 tested, 6.9% active; further: nearly all actives have a fitted effect of over 55% in size
Target sequence (P08659 whole entry, looked up): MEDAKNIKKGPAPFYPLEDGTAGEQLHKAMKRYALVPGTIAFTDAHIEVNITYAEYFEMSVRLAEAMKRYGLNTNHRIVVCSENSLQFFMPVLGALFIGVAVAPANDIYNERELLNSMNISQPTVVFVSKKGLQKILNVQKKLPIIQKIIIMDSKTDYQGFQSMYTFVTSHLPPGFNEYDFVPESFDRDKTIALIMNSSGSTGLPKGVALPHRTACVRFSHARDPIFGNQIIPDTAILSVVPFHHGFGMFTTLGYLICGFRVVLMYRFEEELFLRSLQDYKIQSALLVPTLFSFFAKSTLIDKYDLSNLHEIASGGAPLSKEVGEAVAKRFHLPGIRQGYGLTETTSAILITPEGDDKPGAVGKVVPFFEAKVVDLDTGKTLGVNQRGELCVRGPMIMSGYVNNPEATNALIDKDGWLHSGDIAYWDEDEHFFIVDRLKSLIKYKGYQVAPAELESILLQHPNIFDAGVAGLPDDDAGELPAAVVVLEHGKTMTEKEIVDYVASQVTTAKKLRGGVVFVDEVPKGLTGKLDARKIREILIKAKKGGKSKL
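Purified P. pyralis luciferase (10nM final) with 10uM D-luciferin and 10uM ATP (Km levels) in 50mM Tris acetate pH 7.5, 10mM Mg acetate, 0.01% Tween-20, 0.05% BSA; qHTS 6-point titration, ~60 µM downward; luminescence read.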
Each line names hits and unclear results; the compound was inactive in the other large screens. Most compounds without a hit are left out; they make up all but 7.5% or so of the library. The call rests on the fitted dose curve; in most records, active means well fitted curve in the direction sought with a large enough effect; inconclusive means small, poorly fitted or top-dose-only effect, or another doubt; inactive means no such curve, though single readings can be large; an effect the other way counts as inactive or inconclusive.

Cc1ccc(C(=O)CSc2ccccn2)cc1	ELG1 genotox inconclusive, Rab9 prom act 3.55µM, SMN2 splice enh inconclusive, NPC1 prom act inconclusive, FLuc modulator 6.75µM
Cc1ccc(S(=O)(=O)N2CC(C)C(=O)CC2C)cc1 (stereo not drawn)	none (no result: Luc counter, SMN2 splice enh)
COCC(C)NC(=O)c1cc(-c2ccc(O)cc2)on1 (stereo not drawn)	ELG1 genotox inconclusive
CCOc1ccc(Nc2c(S(=O)(=O)c3ccc(Cl)cc3)cnc3ccc(OC)cc23)cc1	none (no result: ELG1 genotox, Luc counter, Rab9 prom act, NPC1 prom act)
C=CCNc1ncnc2c1[nH]c1ccc(C)cc12	ELG1 genotox 9.2µM, Rab9 prom act 2.5µM, SMN2 splice enh 2.8µM, NPC1 prom act inconclusive, FLuc modulator 4.3µM
CC(=O)C1=C(C)Nc2ncnn2C1c1ccccc1F (stereo not drawn)	none (no result: Luc counter, SMN2 splice enh)
OCCN(Cc1ccccc1)C(=S)Nc1ccc(Cl)cc1Cl	none (no result: Luc counter, SMN2 splice enh)
Clc1ccc(-c2csc(N/N=C/c3ccco3)n2)cc1	Rab9 prom act inconclusive, NPC1 prom act inconclusive, FLuc modulator 13.5µM (no result: Luc counter, SMN2 splice enh)
O=C(Nc1ccc(C(=O)O)cc1)Nc1cccc2ccccc12	FLuc modulator inconclusive (no result: Luc counter, SMN2 splice enh)
O=C(NCCCNc1ccc(C(F)(F)F)cc1[N+](=O)[O-])c1cc(F)c(F)cc1Cl	none
CCOC(=O)c1cc(-c2ccccc2)sc1NC(=O)C(C)N1C(=O)c2ccccc2C1=O (stereo not drawn)	none
CN(C(=O)c1ccco1)c1nc(-c2ccc(F)cc2)cs1	ELG1 genotox inconclusive, Rab9 prom act 2.8µM, NPC1 prom act 3.5µM, FLuc modulator 2.7µM (no result: Luc counter, SMN2 splice enh)
COc1ccc(-n2nc3cc(C)c(NC(=O)c4ccc(C)cc4C)cc3n2)cc1Cl	none (no result: ELG1 genotox, Luc counter, Rab9 prom act, NPC1 prom act)
CC1CCC(NC(=O)CN2C(=O)COc3ccc(S(=O)(=O)N4CCCC4)cc32)CC1 (stereo not drawn)	none
O=[N+]([O-])c1cccnc1Oc1ccc(OCc2ccccc2)cc1	ELG1 genotox inconclusive, Rab9 prom act inconclusive, NPC1 prom act inconclusive, FLuc modulator 16.9µM (no result: Luc counter, SMN2 splice enh)
CCCCNC(=O)/C=C1\Sc2ccccc2NC1=O	FLuc modulator inconclusive
Cc1ccc(NC(=O)c2ccc(C(C)(C)C)cc2)cc1[N+](=O)[O-]	ELG1 genotox inconclusive, Rab9 prom act inconclusive, NPC1 prom act inconclusive, FLuc modulator 6µM
COc1ccc(-c2ccc(SC)nn2)cc1	Luc counter 4.47µM, Rab9 prom act 0.1µM, SMN2 splice enh 1.78µM, NPC1 prom act 0.501µM, FLuc modulator 1.51µM
Cc1ccc(C(=O)N=c2sccn2C)cc1S(=O)(=O)N1CCOCC1	ELG1 genotox inconclusive, Rab9 prom act 1.4µM, NPC1 prom act 4µM, FLuc modulator inconclusive (no result: Luc counter, SMN2 splice enh)
CCC(C)NC(=O)c1cc(-c2ccc(OC)cc2)on1 (stereo not drawn)	ELG1 genotox inconclusive, Rab9 prom act 3.2µM, SMN2 splice enh 10µM, NPC1 prom act 2.8µM, FLuc modulator 6µM
C/C=C/c1ccc(OCCn2nnc3ccccc32)c(OC)c1	ELG1 genotox inconclusive, Rab9 prom act inconclusive, FLuc modulator 16.9µM (no result: Luc counter, SMN2 splice enh)
Cn1cc(S(=O)(=O)N2CCCC2)cc1C(=O)NCc1ccccc1Cl	none (no result: Luc counter, SMN2 splice enh)
O=C(CSCc1ccccc1Cl)Nc1ccc2c(c1)OCCO2	ELG1 genotox inconclusive, Rab9 prom act 1.58µM, NPC1 prom act 1.78µM, FLuc modulator 6.75µM
CC(C)(C)C(=O)[C@H]1[C@H](c2ccccc2)[C@@]2(N=C(c3ccccc3)OC2=O)C2c3ccccc3C=NN21 (stereo partly drawn)	FLuc modulator 15µM
Cc1ncc(CO)c(/C=N/NC(=S)Nc2ccc(C(C)C)cc2)c1O	FLuc modulator 13.5µM (no result: Luc counter, SMN2 splice enh)
COc1ccc2cc3cc(C(=O)NCc4ccc(C)cc4)oc3nc2c1	none (no result: ELG1 genotox, Luc counter, Rab9 prom act, NPC1 prom act)
O=C(NOCc1ccccc1)c1ccc(Cl)cc1Cl	ELG1 genotox inconclusive, Rab9 prom act 0.4µM, NPC1 prom act 0.56µM, FLuc modulator 1.3µM (no result: Luc counter, SMN2 splice enh)
CCCOC(=O)c1c(-c2ccc(C)cc2C)csc1NC(=O)C1C2CCC(O2)C1C(=O)O (stereo not drawn)	none
CC1(C)CC(=O)C=C(C(=O)N2CCCC(C(=O)c3cccc(C(F)(F)F)c3)C2)O1 (stereo not drawn)	none (no result: Luc counter, SMN2 splice enh)
